Data on twelve molecules can be found in PubChem BioAssay (NCATS).

Records with an inconclusive call do not appear. Calls of active or inactive are those of the source. Calls follow the shape of the dose curve; as a rule, active = well fitted inhibition curve with a large enough effect; inconclusive = small, poorly fitted or top-dose-only effect; inactive = flat fitted curve, though single readings scatter.

Holding throughout (test): qHTS profiling for inhibitors of Plasmodium falciparum proliferation (AID 504749); also: nearly all actives have a fitted effect of over 60% in size
What all share (details): P. falciparum in erythrocytes, SYBR Green DNA, 72 h; series mostly up to 28.7 µM

The test system of one experiment is CP217. The gist of the method:
(§1)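 P. falciparum-infected erythrocytes (0.3% parasitemia, 2.5% hematocrit) incubated with compound 72 h at 37 C, 5% CO2. Parasite DNA detected by SYBR Green after lysis, overnight at room temperature; normalised to 0.29 uM artemisinin and DMSO.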

A further experiment has as its system CP237. Summed up: as §1
The next experiment concerns CP247. Summed up:
as §1

A further experiment relates to CP250. Summed up:
as §1

The next experiment relates to CP256. Summed up:
as §1

The next experiment concerns CP260. Summed up: as §1
The test system of a further experiment is CP262. The gist of the method: as §1
For the next experiment, the system named is CP252. The gist of the method:
as §1

For the next experiment, the system named is CP215. The gist of the method:
as §1

A further experiment deals with CP238. The gist of the method: as §1
Potency is read from the fitted curve at half-maximal effect.

Take `CN1CCCN(C(c2ccccc2)c2ccc(Cl)cc2)CC1` (stereo not given): the Potency in the experiment on CP217 was 14.1 µM (active); with CP237, 11.2 µM (active); in the experiment on CP247 it was 11.2 µM (active); in the experiment with CP250, 12.6 µM (active); in the experiment with CP256, 10 µM (active); with CP260, 10 µM (active). The Potency entry with CP262 is “inactive”.

As for `Nc1ccc2cc3ccc(N)cc3nc2c1`, the Potency with CP237 is 12.6 µM (active); in the experiment on CP260, 8.91 µM (active). The Potency result in the experiment on CP262 is “inactive”.

Consider `CN1CCC(Nc2ncc3ncnc(Nc4ccc(F)c(Cl)c4)c3n2)CC1`, for which the Potency in the experiment with CP217 is 11.2 µM (active); in the experiment with CP252 it was 7.94 µM (active). In addition, the Potency result in the experiment on CP262 is “inactive”.

As to `CCCCCCCCCCCCCCCC[n+]1ccccc1`, the Potency was 13.5 µM (active) with CP215; 5.62 µM (active) with CP217; 7.94 µM (active) with CP237; 7.08 µM (active) in the experiment on CP238; 5.62 µM (active) in the experiment on CP247; 6.31 µM (active) in the experiment on CP250. The Potency is 6.31 µM (active) with CP252, 8.91 µM (active) in the experiment with CP256, 3.98 µM (active) in the experiment on CP260 and 3.38 µM (active) in the experiment with CP262.

With `CC(NCCC(c1ccccc1)c1ccccc1)c1ccccc1` (stereo not given), the Potency with CP217 was 8.91 µM (active); in the experiment with CP237, 10 µM (active); with CP247, 7.94 µM (active); in the experiment with CP252, 10 µM (active); with CP256, 12.6 µM (active); with CP260 it was 10 µM (active). Besides, the Potency entry in the experiment on CP262 was “inactive”.

Turning to `CCCCCCCCCCCCCC[N+](C)(C)C`, the Potency in the experiment with CP215 is 8.49 µM (active); with CP217, 8.91 µM (active); in the experiment with CP237, 5.01 µM (active); in the experiment with CP238, 3.98 µM (active); in the experiment on CP247, 3.98 µM (active); in the experiment with CP250, 5.62 µM (active). The Potency with CP252 is 7.08 µM (active); with CP256 it was 7.94 µM (active); with CP260 it was 3.98 µM (active); in the experiment with CP262 it was 4.78 µM (active).

As for `Nc1ncnc2nc[nH]c12`, the Potency entry in the experiment with CP215, in the experiment on CP217, in the experiment on CP237, in the experiment on CP238, in the experiment on CP247 and in the experiment on CP250 was “inactive” each time. Besides, the Potency entry in the experiment on CP252, in the experiment with CP256, in the experiment with CP260 and in the experiment on CP262 was “inactive” throughout.

For `O=C(Nc1ccc(Cl)cc1)Nc1ccc(Cl)c(Cl)c1`, the Potency in the experiment on CP215 is 6.75 µM (active); with CP217, 2.24 µM (active); in the experiment on CP237, 2 µM (active); in the experiment with CP238, 3.55 µM (active); in the experiment on CP247 it was 3.98 µM (active); in the experiment with CP250, 3.16 µM (active). The Potency in the experiment with CP252 is 3.55 µM (active); in the experiment with CP256, 2.24 µM (active); in the experiment on CP260, 2 µM (active); with CP262 it was 5.36 µM (active).

With `CCCCCCCCCCCCCCCC[N+](C)(C)Cc1ccccc1`, the Potency is 9.53 µM (active) with CP215; 3.16 µM (active) with CP217; 3.55 µM (active) in the experiment on CP237; 0.891 µM (active) in the experiment on CP238; 2.24 µM (active) in the experiment on CP247; 2.51 µM (active) in the experiment with CP250. Moreover, the Potency with CP252 was 3.16 µM (active); in the experiment with CP256 it was 3.98 µM (active); in the experiment on CP260 it was 2 µM (active); in the experiment with CP262 it was 4.78 µM (active).

Turning to `O=[N+]([O-])c1ccc(O)c2ncccc12`, the Potency with CP247 was 11.2 µM (active); with CP252 it was 8.91 µM (active); with CP262 it was 12 µM (active).

On to `Nc1c2ccccc2nc2ccccc12`, for which the Potency was 8.91 µM (active) in the experiment with CP237; 10 µM (active) in the experiment with CP238; 10 µM (active) with CP247; 10 µM (active) with CP252; 11.2 µM (active) with CP256; 7.94 µM (active) with CP260. Moreover, the Potency result in the experiment with CP262 is “inactive”.

Turning to `O=S(=O)(O)c1ccc2nc(-c3ccccc3)[nH]c2c1`, the Potency entry in the experiment with CP215, with CP217, in the experiment on CP237, in the experiment on CP238, in the experiment on CP247 and in the experiment with CP250 was “inactive” in each case. In addition, the Potency entry in the experiment on CP252, with CP256, in the experiment with CP260 and in the experiment with CP262 was “inactive” each time.
